From PubChem BioAssay (NCI) come the findings set out here.

About 83,000 compounds went through this panel and 20% of them were active in at least one assay; those are over-represented in the sample as a whole.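 The endpoint reported here, percent growth, reads 100 for growth as untreated, 0 for no net growth and -100 for all cells dead.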 Active and inactive are the calls of the source. The calls were made as follows: active = growth percent below 10; inactive = the rest.

This assay concerns MDA-MB-468 breast. In words: NCI-60 one-dose screen, 48 h (100 = growth as untreated, 0 = no growth, -100 = all killed). To be noted: 10 µM unless noted.
`O=C(NCc1ccc(Cn2c(=O)sn(-c3ccccc3)c2=O)cc1)OCc1ccc2cccc(O)c2n1`: the growth is -73.3% (active). As to `COc1cc2c(Oc3ccc(NC(=O)C4(C(=O)Nc5ccc(F)cc5)CC4)cc3F)ccnc2cc1OCCCN1CCOCC1`, the growth is 12.1% (inactive). Regarding `Nc1ccc(-c2ccc(N)c(Br)c2)cc1Br`, the growth is 19.8% (inactive). Next, `Cn1c2c(c(=O)[nH]c1=O)NC1=C(C(=O)c3ccccc31)C1(C=C(O)c3ccccc31)N2` (stereo not given): 100% (inactive). Take `O=[N+]([O-])c1cccc(-c2nc(-c3ccc(Cl)cc3Cl)cn2-c2ccccc2)c1`: the growth is 22.2% (inactive).

In the case of `O=C(Nc1ccccc1O)c1ccccc1Nc1ccnc(C(F)(F)F)c1`, the growth was 116% (inactive).

`COC(=O)c1ccc(=O)oc1`: the growth was 105% (inactive). Regarding `O=C(CN1CCN(c2cc(=O)n(-c3ccccc3)c3ccccc23)CC1)Nc1ccc(F)cc1`, the growth is 9.45% (active).

Consider `CCCCN(CCCC)CCCn1c(=O)c2sc3ncccc3c2n2nnc(-c3ccccc3)c12`, for which the growth is 109% (inactive).

For the molecule `CC[C@H](C)[C@@H](C(=O)OC)n1cc(CNC(=O)[C@@H](Cc2ccccc2)NC(=O)OCc2ccccc2)nn1`, the growth was 99% (inactive).

On to `Cc1ccc(C(=O)/C(=C\c2ccc([N+](=O)[O-])cc2)S(=O)Cc2ccc(F)cc2)cc1` (stereo not given), for which the growth was -10.3% (active). The value for `NC(=O)C1CC2C=CC1C2` (stereo not given) was 109% (inactive).

Consider `O=C(O)C#Cc1ccc(Cl)cc1`, for which the growth is 101% (inactive). Regarding `CCCCCC#CC1OC23CCCCC2C(C#N)(C(=N)O3)C1(C#N)C#N` (stereo not given), the growth is 92.6% (inactive).

As to `NS(=O)(=O)c1ccc(N2Cc3cc(Cl)ccc3OC3=C2C(=O)N(CC2CCCCC2)C3=O)cc1`, the growth was -81.1% (active).
